This is an account of results in PubChem BioAssay AID652054 (National Center for Advancing Translational Sciences (NCATS), 2013).

Molecules are shown by their SMILES. The campaign covered roughly 360,000 compounds. About 9,100 (2.5%) were called active. Roughly 4% stayed inconclusive and do not appear here. This is one part of a sample in which actives are shown more often than they occur. Cut-off read from the data, not from the text of the source: active = max response below about -50%; inconclusive = no clear call, values can overlap the other calls; inactive = above that.
% is set by controls: 0 for no effect and ±100 for the full control effect.

The target in the assay is D(3) dopamine receptor (Homo sapiens) (UniProt P35462). Description: qHTS of D3 Dopamine Receptor Antagonist: qHTS. The conditions noted are these: D3R cells, DiscoveRx beta-arrestin luminescence, antagonist mode; active compounds read low. In short, it runs like this: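 Cells expressing the human receptor were seeded at 1500 cells/well, incubated overnight at 37 degrees C in 5% CO2, then exposed to library compounds with dopamine controls for 90 minutes at 37 degrees C before luminescent detection.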
Chain of D(3) dopamine receptor (Homo sapiens) (P35462 whole entry, looked up): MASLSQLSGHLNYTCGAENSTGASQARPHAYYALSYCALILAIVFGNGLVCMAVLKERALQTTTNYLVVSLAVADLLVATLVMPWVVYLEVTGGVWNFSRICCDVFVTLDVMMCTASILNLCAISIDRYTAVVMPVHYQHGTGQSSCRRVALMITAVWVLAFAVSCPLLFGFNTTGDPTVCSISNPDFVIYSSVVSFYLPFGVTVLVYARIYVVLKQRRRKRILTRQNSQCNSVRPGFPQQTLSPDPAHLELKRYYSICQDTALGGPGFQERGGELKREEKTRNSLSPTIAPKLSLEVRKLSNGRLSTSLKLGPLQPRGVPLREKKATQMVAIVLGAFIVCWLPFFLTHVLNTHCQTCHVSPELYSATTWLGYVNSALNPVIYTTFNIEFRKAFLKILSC
(In qHTS, concentration-response curves come from the screen itself.)
In the case of `Cc1ccc(C(=O)OCC(=O)NC2CCCCCCC2)cc1C`, the max response, negative = inhibition is 5.37% (inactive).
The value for `CSc1ccc(CNC(=O)C2(C)CCCN2C)cc1` (stereo unspecified) was 0% (inactive).
Take `CCC(C(=O)NCc1ccccc1)n1c(Cc2cc(F)cc(F)c2)nc2ccccc21` (stereo unspecified): the max response, negative = inhibition is 1.57% (inactive).
`Cc1nnc(NC(=O)c2ccc3nccnc3c2)s1`: the max response, negative = inhibition was -10.2% (inactive).
In the case of `Cc1cccc(OCC(O)CN2CCN(S(=O)(=O)c3ccc(C)cc3C)CC2)c1` (stereo unspecified), the max response, negative = inhibition is -9.79% (inactive).
On to `Cc1cccc2c1-c1sc(C(=O)NCCCN3CCc4ccccc4C3)cc1CO2`, for which the max response, negative = inhibition is -63.3% (active).
Turning to `CC(=O)Nc1c(-c2ccc(C)cc2)nc2ccc(Cl)cn12`, the max response, negative = inhibition is -4.26% (inactive).
On to `CN(O)C(=S)c1ccccc1`, for which the max response, negative = inhibition was -113% (active).
The value for `CCCS(=O)(=O)NC(=O)C1(C)CCCN(C(=O)c2cc(C)on2)C1` (stereo unspecified) was 2.9% (inactive).
Regarding `CCOC(=O)c1c(C)[nH]c(C)c1C(=O)COC(=O)/C=C/c1cccc([N+](=O)[O-])c1`, the max response, negative = inhibition is 19.7% (inactive).
As to `O=C(/C=C/c1ccc(Cl)c([N+](=O)[O-])c1)c1ccc(O)cc1`, the max response, negative = inhibition is -79.6% (active).
Regarding `COc1ccc(Nc2cc(=O)oc3ccccc23)cc1`, the max response, negative = inhibition is -15.7% (inactive).
Turning to `CN1CCN(C2Cc3ccc(Cl)cc3Sc3ccc(F)cc32)CC1` (stereo unspecified), the max response, negative = inhibition is -88% (active).
As for `CC1(C(=O)NS(=O)(=O)c2ccc(C#N)cc2)CCN1C(=O)c1ccc(C2CCCCC2)cc1` (stereo unspecified), the max response, negative = inhibition was -14.3% (inactive).
Next, `CCCN1CC=C2C(C#N)=C(N)C(C#N)(C#N)C(c3cc(OC)ccc3OC)C2C1` (stereo unspecified): -67.2% (active).
Regarding `Cc1ccc(/C=N/NC(=O)COc2ccccc2-c2ccccc2)cc1`, the max response, negative = inhibition is 25.4% (inactive).
Next, `CC(C)(C)C1CCC(=O)N2CCC[C@]2(c2ccccc2)C1` (stereo partly specified): 0% (inactive); `Cc1ccc(C(=O)Nc2c(-c3ccccc3)[nH][nH]c2=O)cc1`: -20.8% (inactive).
Turning to `CC(C)c1cc(C(=O)N(C)C2CCCN(Cc3ccccc3F)C2)n(C)n1` (stereo unspecified), the max response, negative = inhibition was -9.14% (inactive).
As for `C[C@H]1COc2cc(N3CCSCC3)ccc2S(=O)(=O)N1`, the max response, negative = inhibition was -22.5% (inactive).
With `S=c1[nH]nc(-c2cccs2)n1/N=C/c1cn(-c2ccccc2)nc1-c1ccc(Cl)cc1`, the max response, negative = inhibition is -16% (inactive).
For the compound `COc1ccc(C(CNC(=O)c2cc3c(s2)CCCC3)N2CCOCC2)cc1` (stereo unspecified), the max response, negative = inhibition is -51.3% (active).
Regarding `FC(F)(F)c1cccc(Cc2noc(CN3CCC(N4CCCCC4)CC3)n2)c1`, the max response, negative = inhibition is 43.6% (inactive).
Next, `Cc1ccc(OCCCC(=O)N2CCOCC2)c(C)c1`: 4.43% (inactive).
Regarding `CSc1ncnc2c1ncn2CCCNCC1CCCCC1`, the max response, negative = inhibition is -105% (active).
Regarding `CCNC(=S)NNC(=O)C1CCN(Cc2ccccc2)CC1`, the max response, negative = inhibition was -27.2% (inactive).
On to `C[C@@H]1CN([C@@H](C)CO)C(=O)c2cc(NS(C)(=O)=O)ccc2O[C@@H](C)CCCCO[C@H]1CN(C)C(=O)Nc1ccc2c(c1)OCO2`, for which the max response, negative = inhibition is -18.4% (inactive).
As to `Cc1cccc(C)c1NC(=O)CCCSc1nnc(-c2ccco2)n1-c1ccccc1`, the max response, negative = inhibition was -8.78% (inactive).
With `COc1ccc(NC(=O)CN2C(=O)NC(C)(c3ccccc3)C2=O)cn1` (stereo unspecified), the max response, negative = inhibition was 28.1% (inactive).
The value for `COc1ccccc1CNC(=O)CN1CCC(n2cnc3cc(F)ccc32)CC1` was -0.289% (inactive); that for `Cc1cc(C)c(NC(=O)CN2CCCCCC2)c(C)c1` was 1.9% (inactive); that for `CCc1nc2ccc(C(=O)N(C)Cc3ccco3)cn2c1N(C)C(=O)Cc1ccccc1` was 3.24% (inactive).
For `COc1ccc(OC)c(NC(=O)CC(Cc2ccccc2OC)C(=O)O)c1` (stereo unspecified), the max response, negative = inhibition is 2.31% (inactive).
The value for `CCN1C(=O)[C@H]2[C@@H](c3ccccc3)N[C@]3(CCCN(Cc4ccc(C)cc4)C3=O)[C@H]2C1=O` was -7.93% (inactive); that for `C[C@H](CO)N1C[C@H](C)[C@@H](CN(C)C(=O)C2CCCCC2)OCc2cnnn2CCCC1=O` was -18.3% (inactive); that for `CC(C)C1CC2=C(C(=O)OC(C)(C)O2)C(c2ccc(F)cc2)O1` (stereo unspecified) was -3.03% (inactive).
Next, `Cc1nc(Nc2ccc(S(=O)(=O)N3CCCC3)cc2)c2nnn(Cc3ccccc3)c2n1`: -69.4% (active); `CNC[C@H]1OCc2cnnn2CCCC(=O)N([C@H](C)CO)C[C@@H]1C`: 11.4% (inactive).
For `O=C(NCc1cccnc1)c1cc(C2CCCCN2C(=O)CCc2ccccc2)on1` (stereo unspecified), the max response, negative = inhibition is -10.2% (inactive).
For `CCN(C(=O)Nc1cccc2ccccc12)c1ccccc1`, the max response, negative = inhibition is -20.4% (inactive).
`CCOC(=O)C(=Cc1ccccc1OC)C(=O)OCC`: the max response, negative = inhibition was -20.5% (inactive).
Next, `Cc1ccc(NC(=O)c2ccc(CSc3ncnc4nc[nH]c34)cc2)c(C)c1`: -9.41% (inactive).
For `CN1OC[C@@H]2CN(S(=O)(=O)c3cccc(C(F)(F)F)c3)[C@H](c3ccc(-c4cc5ccccc5o4)cc3)C[C@@H]21`, the max response, negative = inhibition is -12% (inactive).
On to `COc1ccc(NC(=O)C2Cc3c(-c4ccc(Cl)cc4)ccnc3O2)cc1` (stereo unspecified), for which the max response, negative = inhibition is 28.4% (inactive).
In the case of `Cc1ccc(S(=O)(=O)N2CCN(S(=O)(=O)N3CCOCC3)CC2)cc1`, the max response, negative = inhibition is -75.3% (active).
For the compound `CC(Nc1nc(N2CCCC2)nc2ccccc12)c1ccccc1` (stereo unspecified), the max response, negative = inhibition was -74.8% (active).
Next, `O=C(OCc1cn([C@@H]2C[C@H](c3ccc(Cl)cc3)N(Cc3cccs3)C[C@H]2O)nn1)c1ccccc1`: -15% (inactive); `O=C1Nc2ccccc2-n2nnnc2C1N1CCN(c2cccc(C(F)(F)F)n2)CC1` (stereo unspecified): 11.4% (inactive); `Cc1cc(C)n2c(Nc3c(C)cccc3C)c(CCc3ccccc3)nc2n1`: 18.8% (inactive).
For the compound `CCN(CC)CCC(c1cc(OC)c(OC)c(OC)c1)c1c(OC)cc(OC)c2c(-c3ccccc3)cc(=O)oc12` (stereo unspecified), the max response, negative = inhibition was 15.7% (inactive).
Turning to `CCOC(=O)C(C(=O)c1ccccc1)C(c1ccccc1)c1nccc2ccccc12` (stereo unspecified), the max response, negative = inhibition is -11.4% (inactive).
Next, `Cc1nnc(SCC(=O)Nc2cccc(N)c2)n1-c1ccccc1`: 9.89% (inactive); `CCOc1ccc(-n2c(O)c(/C=N/Nc3nc(C)cc(C)n3)c3ccccc3c2=O)cc1`: -56.4% (active); `O=C(NCC1CCN(Cc2ccccc2Cl)CC1)Nc1cccc(Cl)c1`: -29.8% (inactive).
Take `CCCCN(C)C(=O)C1CCN(Cc2ccccn2)CC1`: the max response, negative = inhibition was -26.1% (inactive).
`CC1(C(=O)NS(=O)(=O)c2ccc(C#N)cc2)CCN1C(=O)CC1CCCC1` (stereo unspecified): the max response, negative = inhibition is -19% (inactive).
Consider `COc1ccccc1-n1c(C)nc2cc(C(=O)NCc3ccc4c(c3)OCO4)ccc21`, for which the max response, negative = inhibition was -53.5% (active).
On to `Cc1cc(C)c(S(=O)(=O)NN=C2c3ccccc3[C@H]3Cc4csc[n+]4[C@@H]23)c(C)c1`, for which the max response, negative = inhibition is 8.56% (inactive).
Take `CCc1cc(-c2nnn(CCC3COCCO3)c2CC)ccc1-c1cn(Cc2ccc3ccccc3c2)nn1` (stereo unspecified): the max response, negative = inhibition was -10.8% (inactive).
`COc1ccc(OC)c(C(O)c2ncc(-c3cccc(C(F)(F)F)c3)[nH]2)c1` (stereo unspecified): the max response, negative = inhibition is -26% (inactive).
As for `O=C(CNC(=O)N1CC(=O)Nc2ccccc21)Nc1ccc(Br)cc1F`, the max response, negative = inhibition is 0% (inactive).
Take `O=C(NCCCN1CCN(c2ccccc2F)CC1)C1CCC(=O)N1C1CCCCC1` (stereo unspecified): the max response, negative = inhibition was -78% (active).
With `O=C(Nc1nnc([C@H]2C[C@H](O)[C@@H](CO)O2)s1)c1cccc(Cl)c1`, the max response, negative = inhibition was -110% (active).
With `CN(C)c1ccc(/C=N/Nc2cc(N3CCOCC3)nc(N3CCOCC3)n2)cc1`, the max response, negative = inhibition is -13.4% (inactive).
Turning to `Cc1cccc(NC(=S)NCCN(C2CCCCC2)C2CCCC2)c1`, the max response, negative = inhibition is -65.7% (active).
For the compound `O=C(COc1ccccc1[N+](=O)[O-])NC1CC1`, the max response, negative = inhibition is 16.3% (inactive).
Next, `O=C(OCc1cn([C@H]2C[C@H](c3ccccc3)N(C(=O)c3cccs3)C[C@@H]2O)nn1)c1ccccc1`: -25.2% (inactive).
The value for `O=C1Nc2ccc([N+](=O)[O-])cc2C1=Nc1cccc(CO)c1` was -77.4% (active); that for `COC(=O)C[C@@H]1C=C[C@@H](NC(=O)c2cccnc2)[C@@H](CO)O1` was -2.19% (inactive); that for `COc1ccc(S(=O)(=O)N/N=C\c2ccc(OC)c(COc3ccc(C)cc3[N+](=O)[O-])c2)cc1` was -59.9% (active).
Next, `CCOc1ccc(CN2CCCN(C)CC2)cc1`: -29.1% (inactive); `CC(=O)Nc1ccc(NC(=O)COc2ccccc2C(=O)Nc2cccc(Cl)c2Cl)cc1`: -0.418% (inactive); `O=C(c1ccc(N2CCCC2=O)cc1)N1CCN(c2ccc(C(F)(F)F)cc2[N+](=O)[O-])CC1`: 29.2% (inactive).
Turning to `Cc1ccc(/C=N/NC(=O)C2=NNC(c3ccccc3)(c3ccccc3)C2)c(O)c1`, the max response, negative = inhibition is 15.1% (inactive).
Next, `COc1ccc(S(=O)(=O)N2CCN(CC(=O)N3CCNC3=O)CC2)cc1OC`: 3.73% (inactive); `CCOc1ccc(NC(=O)N2CCN(CC)CC2)cc1`: 6.64% (inactive).
For the compound `Cc1cc(NC(=O)c2cc3ccccc3o2)no1`, the max response, negative = inhibition is 3.37% (inactive).
The value for `O=[N+]([O-])c1ccc(C(S(=O)(=O)Cc2ccccc2)S(=O)(=O)Cc2ccccc2)cc1` was -9.27% (inactive).
As to `CCOc1cc(/C=N/Nc2cc(C)nc3ccc(C)cc23)ccc1O`, the max response, negative = inhibition is 3.59% (inactive).
With `OCCN1CCN(c2ncnc3c2ncn3[C@H]2CN(Cc3ccco3)C[C@@H](CO)O2)CC1`, the max response, negative = inhibition is -7.83% (inactive).
On to `OC(c1ccc(F)cc1)c1ncc(-c2cccc(C(F)(F)F)c2)[nH]1` (stereo unspecified), for which the max response, negative = inhibition was 4.48% (inactive).
As for `O=C(Nc1cccc(S(=O)(=O)NC2=NCCC2)c1)c1ccc(F)cc1F`, the max response, negative = inhibition was 5.01% (inactive).
As for `O=C(CC(CC(=O)c1ccccc1)c1ccco1)c1ccccc1`, the max response, negative = inhibition is 11.4% (inactive).
Consider `O=C(c1ccc(CS(=O)Cc2ccccc2Cl)o1)N1CCN(c2ccccc2)CC1` (stereo unspecified), for which the max response, negative = inhibition was 2.17% (inactive).
With `O[C@H]1CN(Cc2cccs2)[C@@H](c2ccc(Cl)cc2)C[C@@H]1n1cc(C2CC2)nn1`, the max response, negative = inhibition is 8.97% (inactive).
As to `O=C(c1ccccc1Oc1ccccc1)N1CCN(c2ccc(F)cc2)CC1`, the max response, negative = inhibition is 11.3% (inactive).
For the compound `CN(Cc1ccccc1)C(=O)CCC1CCN(C(=O)c2ccco2)CC1`, the max response, negative = inhibition was 13.8% (inactive).
Regarding `O=C(CSc1nnnn1-c1ccccc1)NCc1ccco1`, the max response, negative = inhibition was -1.61% (inactive).
For `CN(C)C(=O)c1cccc(-c2cnc3c(NC=O)cc(-c4ccc(F)cc4)cn23)c1`, the max response, negative = inhibition is 95.3% (inactive).
On to `CCCCc1c(-c2ccc(Br)cc2)ncn1CCc1ccccc1OC`, for which the max response, negative = inhibition was 65.6% (inactive).
As for `CCC(CC)C(=O)N1CC(=O)Nc2ccc(Br)cc2C1c1ccccc1` (stereo unspecified), the max response, negative = inhibition was 4.84% (inactive).
